# Compound activity deposited in PubChem by National Center for Advancing Translational Sciences (NCATS).
# KB-V1 cytotox = kills drug-selected multidrug resistant KB-V1 cells. AID 1347076. 400,000 compounds, 3.4% hits. Potency, µM (doses to about 46.1 µM), hits mostly cytotoxic. KB-V1 MDR cells viability, CellTiter-Glo, 72 h; further: potency means the concentration at half of the fitted maximal effect; on the % scale 0 is the no-effect control and ±100 the full control effect; nearly all actives have a fitted effect of over 60% in size
#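 In this primary screen, KB-V1 cells overexpressing P-gp are incubated with library compounds (lowest to highest concentration) for 72 h at 37 degrees C before a luminescent ATP viability read.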
# DRD3 antagonist = D3 dopamine receptor (human) antagonism; P35462; D3R cells, DiscoveRx beta-arrestin luminescence, antagonist mode; stronger effect = lower value; max response, negative = inhibition, %; 360,000 compounds, 2.5% hits; in the data active means max response below about -50%; inconclusive means no clear call, values can overlap the other calls; further: on the % scale 0 is the no-effect control and ±100 the full control effect
# Target sequence (P35462 whole entry, looked up): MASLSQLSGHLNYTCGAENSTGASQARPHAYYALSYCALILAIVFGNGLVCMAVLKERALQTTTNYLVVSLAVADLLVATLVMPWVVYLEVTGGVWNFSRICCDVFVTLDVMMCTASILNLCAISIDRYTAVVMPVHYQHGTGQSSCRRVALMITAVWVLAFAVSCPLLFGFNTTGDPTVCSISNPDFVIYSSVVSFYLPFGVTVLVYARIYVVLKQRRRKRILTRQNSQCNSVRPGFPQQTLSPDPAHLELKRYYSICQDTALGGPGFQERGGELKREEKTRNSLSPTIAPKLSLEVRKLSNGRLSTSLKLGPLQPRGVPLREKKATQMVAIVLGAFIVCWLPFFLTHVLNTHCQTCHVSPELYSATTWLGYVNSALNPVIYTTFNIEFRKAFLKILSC
#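 Cells expressing the human receptor were seeded at 1500 cells/well, incubated overnight at 37 degrees C in 5% CO2, then exposed to library compounds with dopamine controls for 90 minutes at 37 degrees C before luminescent detection.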
# KB-3-1 tox = KB-3-1 parental cell cytotoxicity; KB-3-1 viability, CellTiter-Glo ATP luminescence, 72 h; Potency, µM (top dose mostly 46.1 µM), actives largely listed as cytotoxic; 400,000 compounds, 1.4% hits; further: potency means the concentration at half of the fitted maximal effect; on the % scale 0 is the no-effect control and ±100 the full control effect; nearly all actives have a fitted effect of over 60% in size
#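 Cells are dispensed, compounds pinned in, plates held at 37 °C for 72 h, then CellTiter-Glo is added and luminescence read after 10 minutes. Cell line: parental KB-3-1 in phenol-red-free DMEM, 10% FBS.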
# D3 ag = agonists of human D3 dopamine receptor | P35462 | D3R DiscoveRx beta-arrestin cells, luminescence, 90 min | max activation, % | 410,000 compounds, 0.58% hits; in the data active means max activation above about 30%; further: 0% is about no effect
#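 Agonist mode: compounds and dopamine controls were applied to plated cells for 90 min at 37 degrees C after an overnight attachment at 1500 cells/well. Luminescent read-out followed 30 - 60 minutes at room temperature with DiscoveRx detection reagent.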
# SW480 rerep = inducers of DNA re-replication in SW480 colon cancer cells. Potency, µM (highest dose often 46.1 µM), without a hit: at the top dose re-replication activation, hits mostly activators. 340,000 compounds, 1.8% hits. SW480 DNA re-replication, Hoechst DNA content imaging, 48 h; further: potency means the concentration at half of the fitted maximal effect; % of control where 0% means no effect; nearly all actives have a fitted effect of over 55% in size
#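 Quantitative HTS format with DMSO vehicle controls; 48 hr drug incubation at 37 C, then 40 min Hoechst staining and scanning imager measurement at 405 nm excitation.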
# MCF10A rereplic = inducers of DNA re-replication in MCF 10A breast cells; AID 624296; 350,000 compounds, 2.9% hits; MCF 10A DNA re-replication, Hoechst nuclear intensity, 48 h; Potency, µM (highest dose often 46.1 µM), for inactives: at the highest dose activity, positive = re-replication, actives largely listed as activators; further: potency means the concentration at half of the fitted maximal effect; % of control where 0% means no effect; nearly all actives have a fitted effect of over 50% in size
# Active calls of the source: *; i = inactive; ? = inconclusive; . = no result shown; [ ] = another dose, or the depositor's remark. Hits are enriched below; roughly 8.9% of the tested compounds scored in any of these assays. Unless noted, the call rests on the fitted dose curve; in most records, active means well fitted curve in the direction sought with a large enough effect; inconclusive means small, poorly fitted or top-dose-only effect, or another doubt; inactive means no such curve, though single readings can be large; an effect the other way counts as inactive or inconclusive.
SMILES,KB-V1 cytotox,DRD3 antagonist,KB-3-1 tox,D3 ag,SW480 rerep,MCF10A rereplic
C(=C1C=c2ccccc2=C1)c1ccc(N=Nc2ccc(C=C3C=c4ccccc4=C3)cc2)cc1,i,.,i,.,.,.
Cc1cccc2c1N(CCCOc1ccccc1)C(=O)C2=O,i,-50*,i,-10,-2%[9.22 µM],16%
O=c1c2ccccc2nc2n1CCN2Cc1ccc(Cl)cc1,4.6µM*,-2,16µM*,14,-13%,-6%
CSc1ccc(CN2CCC(CO)(Cc3ccc(Cl)cc3)CC2)cc1,?,-28,?,-8,?,?
FC(F)(F)c1cnc(Sc2nc3nccc(-c4ccc(Cl)cc4)n3n2)c(Cl)c1,i,?,i,-29,16µM*,3.3µM*
Cc1ccc(NC(=O)[C@H](Cc2c[nH]c3ccccc23)NC(=O)[C@@H]2Cc3ccccc3CN2)c(C)c1,?,3,1.8µM*,-6,7%,?
COC(=O)c1ccc2nc(-c3ccc(Cl)cc3)c(Cc3ccsc3)n2c1,21µM*,0,?,4,.,.
O=[N+]([O-])c1ccc(N/N=C/c2sc(N3CCOCC3)nc2-c2ccccc2)c(S(=O)(=O)Nc2ccccc2Cl)c1,?,-53*,9.2µM*,-4,13µM*,10%
Cc1cc(Br)ccc1NC(=O)C(Cc1ccccc1)NS(=O)(=O)c1ccc(Br)s1 (centres undefined),i,.,i,0,.,.
Brc1cc2ccccc2[n+](Cc2ccccc2)c1,i,2,?,-14,?,21%
COc1ccc(CCNC(=O)Cn2cc(C(=O)c3ccc(Cl)cc3)c(=O)c3ccc(C)nc32)cc1OC,i,.,i,-15,.,.
Nc1cccc2cnccc12,i,?,i,5,-7%,-3%
CN1CCc2c(sc(NC(=O)c3ccc(S(=O)(=O)N4CCOCC4)cc3)c2C(N)=O)C1,i,-11,i,0,2%,2%
COC(=O)c1ccc(-n2c(/C=C\c3cccc(Br)c3)nc3ccccc3c2=O)cc1,?,.,13µM*,-6,.,.
COc1ccc(OC)c(NC(=O)c2c3c(nc4ccccc24)CCC3)c1,6.5µM*,12,i,3,9%,-1%
COc1ccccc1N1CCN(CCCCNC(=O)c2ccc3ccccc3c2)CC1,?,.,i,.,4%,-11%
CC(O/N=C/c1ccccc1OC(F)F)C(=O)Nc1cccc(S(=O)(=O)N2CCOCC2)c1 (centres undefined),13µM*,14,i,3,-54%,-28%
CCOc1ccc(C)cc1S(=O)(=O)n1nc(C)cc1C,i,-7,i,16,-14%,7%
CCC(Sc1nc2n[nH]c(C)c2c(=N)n1-c1ccc(Br)cc1)C(=O)N(CC)CC (centres undefined),?,.,i,-4,.,.
Cc1ccc(C)c(OCCC(=O)OCC(=O)Nc2ccc(Cl)cn2)c1,i,2,i,12,18µM*,-1%
COc1ccc(/C=C/C(=O)c2ccc3c4c(cccc24)CC3)cc1OC,16µM*,-16,?,8,?,18µM*
CCOc1cc(CNC(=O)CN2CCSc3ccccc32)cc(OCC)c1OCC,?,.,i,1,.,.
COc1ccc(-c2c(C)c3ccc(O)c(CN4CCCC(C)C4)c3oc2=O)cc1OC (centres undefined),i,.,i,-15,.,.
O=C(NCCCc1nc2ccccc2n1Cc1ccc(Cl)cc1)c1ccco1,.,.,.,-11,.,.
CC1(C(=O)NC(=S)NNC(=O)c2ccncc2)CCCCC1,?,1,?,12,9.2µM*,11%
Cc1ccc(S(=O)(=O)ON2C(=O)c3cccc4cccc(c34)C2=O)cc1,i,-14,i,-2,-17%,-1%
